# Positions count from the first letter of the chain named.
# Experiments:
# Experiment in all cases: yeast three-hybrid, YBZ-1, SC-Leu-His + 0.5 mM 3-AT, 4 days
# Conditions in all cases: tags: N-Gal4 AD-HA kept; label: inside an RPR1-promoter hybrid RNA with tandem MS2 sites; ssRNA
# [1] = target: PUM1 PUF domain R5-QNS (Homo sapiens, UniProt Q14671 828-1176, C1007Q;R1008N;Q1011S)
# Summary of the method: (§1)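 Sequencing with Illumina followed PCR amplification of the repeat regions from transformants grown four days on SC-Leu (input) or SC-Leu-His + 0.5 mM 3-AT (selection). The transformants were strain YBZ-1 with a LexA–MS2 coat fusion and a HIS3 reporter, carrying Pumilio-1 PUF domain libraries and matching RNA elements. The interaction score is the log change in variant frequency from input to selection, computed in log2 with a pseudocount of 1 for absent variants.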
# [2] = target: T1, PUM1 PUF domain R6-HYR (Homo sapiens, UniProt Q14671 828-1176, N1043H;Q1047R)
# T1 sequence: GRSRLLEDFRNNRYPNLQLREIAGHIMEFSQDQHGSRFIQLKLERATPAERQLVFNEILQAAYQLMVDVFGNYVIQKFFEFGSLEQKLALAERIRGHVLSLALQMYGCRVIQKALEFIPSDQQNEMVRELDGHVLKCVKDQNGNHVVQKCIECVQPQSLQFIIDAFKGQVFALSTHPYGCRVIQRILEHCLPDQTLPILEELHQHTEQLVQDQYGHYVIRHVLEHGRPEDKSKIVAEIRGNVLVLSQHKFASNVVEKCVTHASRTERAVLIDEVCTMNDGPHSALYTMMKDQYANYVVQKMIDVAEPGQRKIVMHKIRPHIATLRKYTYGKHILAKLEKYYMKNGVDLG
# Summary of the method: as §1
# [3] = target: T2, PUM1 PUF domain R6-FWR (Homo sapiens, UniProt Q14671 828-1176, N1043F;Y1044W;Q1047R)
# T2 sequence: T1 sequence with H216F, Y217W
# Summary of the method: as §1
# [4] = target: PUM1 PUF domain R8-RRG (Homo sapiens, UniProt Q14671 828-1176, N1122R;Y1123R;Q1126G)
# Summary of the method: as §1
# [5] = target: PUM1 PUF domain R3-TRL (Homo sapiens, UniProt Q14671 828-1176, C935T;Q939L)
# Summary of the method: as §1
# [6] = target: PUM1 PUF domain R5-DWE (Homo sapiens, UniProt Q14671 828-1176, C1007D;R1008W;Q1011E)
# Summary of the method: as §1
# [7] = target: PUM1 PUF domain R4-PYA (Homo sapiens, UniProt Q14671 828-1176, N971P;H972Y;Q975A)
# Summary of the method: as §1
# [8] = target: PUM1 PUF domain R4-PWR (Homo sapiens, UniProt Q14671 828-1176, N971P;H972W;Q975R)
# Summary of the method: as §1
# [9] = target: PUM1 PUF domain R7-RPC (Homo sapiens, UniProt Q14671 828-1176, S1079R;N1080P;E1083C)
# Summary of the method: as §1
# [10] = target: PUM1 PUF domain R7-RGH (Homo sapiens, UniProt Q14671 828-1176, S1079R;N1080G;E1083H)
# Summary of the method: as §1
# [11] = target: PUM1 PUF domain R8-NWK (Homo sapiens, UniProt Q14671 828-1176, Y1123W;Q1126K)
# Summary of the method: as §1
# [12] = target: PUM1 PUF domain R1-RVI (Homo sapiens, UniProt Q14671 828-1176, S863R;R864V;Q867I)
# Summary of the method: as §1
# [13] = target: PUM1 PUF domain R3-SSK (Homo sapiens, UniProt Q14671 828-1176, C935S;R936S;Q939K)
# Summary of the method: as §1
# [14] = target: PUM1 PUF domain R3-HRS (Homo sapiens, UniProt Q14671 828-1176, C935H;Q939S)
# Summary of the method: as §1
# [15] = target: PUM1 PUF domain R3-QFR (Homo sapiens, UniProt Q14671 828-1176, C935Q;R936F;Q939R)
# Summary of the method: as §1
# [16] = target: PUM1 PUF domain R2-IFA (Homo sapiens, UniProt Q14671 828-1176, N899I;Y900F;Q903A)
# Summary of the method: as §1
# [17] = target: PUM1 PUF domain R7-KHG (Homo sapiens, UniProt Q14671 828-1176, S1079K;N1080H;E1083G)
# Summary of the method: as §1
sequence,measurement,setting,value
GGCUAGAACUAGUGGAUCCCCCGGCGCCCGGCGGCUCGAGCCCGGGUAAGUGUUAAUAGUCUGCAUGCCGCCGGGCGCCAUGCCUGCAGGUCGACUCUAGAAAACAUG,binding signal,[1],3.13 log2 enrichment (interaction score)
GGCUAGAACUAGUGGAUCCCCCGGCGCCCGGCGGCUCGAGCCCGGGUAAGUGUAAAUAGUCUGCAUGCCGCCGGGCGCCAUGCCUGCAGGUCGACUCUAGAAAACAUG,binding signal,[2],5.76 log2 enrichment (interaction score)
same,binding signal,[3],5.25 log2 enrichment (interaction score)
same,binding signal,[4],1.3 log2 enrichment (interaction score)
same,binding signal,[5],2.97 log2 enrichment (interaction score)
same,binding signal,[6],3.79 log2 enrichment (interaction score)
same,binding signal,[7],4.99 log2 enrichment (interaction score)
same,binding signal,[8],1.17 log2 enrichment (interaction score)
GGCUAGAACUAGUGGAUCCCCCGGCGCCCGGCGGCUCGAGCCCGGGUAAGUCUAAAUAGUCUGCAUGCCGCCGGGCGCCAUGCCUGCAGGUCGACUCUAGAAAACAUG,binding signal,[9],0.8 log2 enrichment (interaction score)
same,binding signal,[10],1.99 log2 enrichment (interaction score)
GGCUAGAACUAGUGGAUCCCCCGGCGCCCGGCGGCUCGAGCCCGGGUAAGUUUAAAUAGUCUGCAUGCCGCCGGGCGCCAUGCCUGCAGGUCGACUCUAGAAAACAUG,binding signal,[9],3.97 log2 enrichment (interaction score)
same,binding signal,[10],3.07 log2 enrichment (interaction score)
GGCUAGAACUAGUGGAUCCCCCGGCGCCCGGCGGCUCGAGCCCGGGUAAGUGAAAAUAGUCUGCAUGCCGCCGGGCGCCAUGCCUGCAGGUCGACUCUAGAAAACAUG,binding signal,[3],4.17 log2 enrichment (interaction score)
GGCUAGAACUAGUGGAUCCCCCGGCGCCCGGCGGCUCGAGCCCGGGUAAGCGUAAAUAGUCUGCAUGCCGCCGGGCGCCAUGCCUGCAGGUCGACUCUAGAAAACAUG,binding signal,[4],2.76 log2 enrichment (interaction score)
same,binding signal,[11],4.45 log2 enrichment (interaction score)
GGCUAGAACUAGUGGAUCCCCCGGCGCCCGGCGGCUCGAGCCCGGGUAAGUGUAAAUUGUCUGCAUGCCGCCGGGCGCCAUGCCUGCAGGUCGACUCUAGAAAACAUG,binding signal,[12],2.56 log2 enrichment (interaction score)
GGCUAGAACUAGUGGAUCCCCCGGCGCCCGGCGGCUCGAGCCCGGGUAAGUGUAAAUCGUCUGCAUGCCGCCGGGCGCCAUGCCUGCAGGUCGACUCUAGAAAACAUG,binding signal,[12],2.84 log2 enrichment (interaction score)
GGCUAGAACUAGUGGAUCCCCCGGCGCCCGGCGGCUCGAGCCCGGGUAAGUGUAAUUAGUCUGCAUGCCGCCGGGCGCCAUGCCUGCAGGUCGACUCUAGAAAACAUG,binding signal,[13],2.9 log2 enrichment (interaction score)
same,binding signal,[5],0.95 log2 enrichment (interaction score)
GGCUAGAACUAGUGGAUCCCCCGGCGCCCGGCGGCUCGAGCCCGGGUAAGUGUAAGUAGUCUGCAUGCCGCCGGGCGCCAUGCCUGCAGGUCGACUCUAGAAAACAUG,binding signal,[13],2.38 log2 enrichment (interaction score)
same,binding signal,[14],2.22 log2 enrichment (interaction score)
GGCUAGAACUAGUGGAUCCCCCGGCGCCCGGCGGCUCGAGCCCGGGUAAGUGUAACUAGUCUGCAUGCCGCCGGGCGCCAUGCCUGCAGGUCGACUCUAGAAAACAUG,binding signal,[15],7.11 log2 enrichment (interaction score)
GGCUAGAACUAGUGGAUCCCCCGGCGCCCGGCGGCUCGAGCCCGGGUAAGUGUAAAAAGUCUGCAUGCCGCCGGGCGCCAUGCCUGCAGGUCGACUCUAGAAAACAUG,binding signal,[16],4.76 log2 enrichment (interaction score)
GGCUAGAACUAGUGGAUCCCCCGGCGCCCGGCGGCUCGAGCCCGGGUAAGUGUACAUAGUCUGCAUGCCGCCGGGCGCCAUGCCUGCAGGUCGACUCUAGAAAACAUG,binding signal,[7],5.06 log2 enrichment (interaction score)
same,binding signal,[8],5.54 log2 enrichment (interaction score)
GGCUAGAACUAGUGGAUCCCCCGGCGCCCGGCGGCUCGAGCCCGGGUAAGUAUAAAUAGUCUGCAUGCCGCCGGGCGCCAUGCCUGCAGGUCGACUCUAGAAAACAUG,binding signal,[17],2.59 log2 enrichment (interaction score)

# — article PMC8384837, “Expanding the binding specificity for RNA recognition by a PUF domain”
